According to PubChem BioAssay (NCATS):
Inconclusive results are not listed. Unless noted, calls come from the whole dose curve; as a rule, active = well fitted curve in either direction with a large enough effect (not every such curve was filed as active); inconclusive = small, poorly fitted or top-dose-only effect, or another doubt; inactive = flat fitted curve, though single readings scatter.

Experiments:
[1] = AP1 Signaling Pathway (AID 357); settings: ME-180 AP-1-bla reporter, EGF-induced, beta-lactamase ratio, 5 h; at 17.2 µM (top of the series) unless noted;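 note: ME-180 reporter cells stimulated with EGF at its EC50 level; % is set by controls: 0 for no effect and ±100 for the full control effect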
Procedure, shortened: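 Modulation of EGF-driven AP-1 transcription was assessed with a beta-lactamase reporter in ME-180 cells. Compound and EC50 EGF were co-incubated 5 hours at 37 °C before 2.5-hour CCF4 loading at room temperature and dual-emission reading.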

[2] = Stat Signaling Pathway (AID 446); settings: ME-180 (cervical carcinoma) SIE beta-lactamase reporter, IL-6 stimulated, 5 h; at 17.2 µM (top of the series) unless noted;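 note: ME-180 cervical cancer cells given 40 pM IL-6 alongside compound; SIE-controlled beta-lactamase reporter measured as 460/530 nm FRET emission ratio; % is set by controls: 0 for no effect and ±100 for the full control effect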
Procedure, shortened: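 Overnight-plated ME-180 cells bearing a STAT Inducible Element beta-lactamase reporter; 5 h co-exposure to compound and 40 pM IL-6; values normalized to 300 pM IL-6 and 125 nM JAK inhibitor controls.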

[3] = target: Glucocorticoid receptor (Homo sapiens) (UniProt P04150); assay: GR-GFP Redistribution (AID 450;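 active = compounds whose dose series gives a full or clear partial fitted curve of increased nuclear translocation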; note: potency is the fitted concentration of half-maximal effect)
Sequence of Glucocorticoid receptor (Homo sapiens) (P04150 whole entry, looked up): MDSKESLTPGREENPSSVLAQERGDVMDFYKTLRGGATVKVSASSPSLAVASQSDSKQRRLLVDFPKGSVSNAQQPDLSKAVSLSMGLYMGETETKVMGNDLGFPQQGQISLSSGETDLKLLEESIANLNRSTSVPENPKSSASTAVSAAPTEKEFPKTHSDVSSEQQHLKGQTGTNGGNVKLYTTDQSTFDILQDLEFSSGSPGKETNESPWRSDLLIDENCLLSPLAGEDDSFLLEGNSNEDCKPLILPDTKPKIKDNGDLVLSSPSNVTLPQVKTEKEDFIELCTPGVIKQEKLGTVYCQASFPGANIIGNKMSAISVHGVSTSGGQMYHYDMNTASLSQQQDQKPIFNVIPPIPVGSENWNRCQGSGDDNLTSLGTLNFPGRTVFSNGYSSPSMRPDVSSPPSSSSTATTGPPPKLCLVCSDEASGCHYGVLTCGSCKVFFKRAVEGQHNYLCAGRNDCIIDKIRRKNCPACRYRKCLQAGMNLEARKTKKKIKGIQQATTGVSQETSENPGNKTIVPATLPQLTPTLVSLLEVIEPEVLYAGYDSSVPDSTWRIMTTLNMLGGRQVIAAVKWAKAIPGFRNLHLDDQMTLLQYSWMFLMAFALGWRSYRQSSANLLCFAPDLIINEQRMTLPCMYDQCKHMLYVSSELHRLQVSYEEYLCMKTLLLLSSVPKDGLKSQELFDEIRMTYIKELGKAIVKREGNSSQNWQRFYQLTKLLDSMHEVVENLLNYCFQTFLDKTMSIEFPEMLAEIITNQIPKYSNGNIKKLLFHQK

CCCCc1nc(NCC2CCCO2)c(C#N)c2c1COC(C)(C)C2 (centres undefined)
inactive: activity change, negative = inhibition [1] -26.3% | activity, negative = inhibition [2] 1.02% | Potency [3] > 20.6 µM

CCO/C(C)=N/n1c2nc3ccccc3nc2c2c(=O)n(Cc3ccccc3Cl)c(C)nc21
inactive: activity change, negative = inhibition [1] -30% | activity, negative = inhibition [2] -8.13% | Potency [3] > 20.6 µM

CC1(C)Cc2c(C#N)c(SCCOc3ccccc3)nc(N3CCOCC3)c2CO1
inactive: activity change, negative = inhibition [1] -5.93% | activity, negative = inhibition [2] -22.3% | Potency [3] > 20.6 µM

Cc1nc(N2CCN(C(=O)c3ccc(Cl)cc3)CC2)c(C#N)c2c1COC(C)(C)C2
inactive: activity change, negative = inhibition [1] -10% | activity, negative = inhibition [2] -17.4% | Potency [3] > 20.6 µM

CCCCc1c(C)c2ccc(OCC(C)=O)cc2oc1=O
inactive: activity change, negative = inhibition [1] -16.2% | activity, negative = inhibition [2] -0.63% | Potency [3] > 20.6 µM

Cn1c(=O)c2c(nc(NCc3ccco3)n2Cc2ccc(Cl)cc2Cl)n(C)c1=O
inactive: activity change, negative = inhibition [1] 4.86% | activity, negative = inhibition [2] -17.6% | Potency [3] > 20.6 µM

CCCc1nc(N2CCOCC2)c(C#N)c2c1CCCC2
inactive: activity change, negative = inhibition [1] -22% | activity, negative = inhibition [2] -12.3% | Potency [3] > 20.6 µM

CCCCc1c(O)nc(SCCN(C)C)n(-c2ccccc2)c1=O
inactive: activity change, negative = inhibition [1] 10% | activity, negative = inhibition [2] 2.07% | Potency [3] > 20.6 µM

Cc1cccn2c(=O)c3cc(C(N)=S)c(=N)n(CCCOC(C)C)c3nc12
inactive: activity change, negative = inhibition [1] -0.111% | activity, negative = inhibition [2] 13.3% | Potency [3] > 20.6 µM

COc1ccccc1NC(=O)C1=C(C)NC(SCC(=O)c2ccc(C)cc2)=C(C#N)C1c1ccco1 (centres undefined)
inactive: activity change, negative = inhibition [1] -8.91% | activity, negative = inhibition [2] -6.63% | Potency [3] > 20.6 µM

COC(=O)c1c(NC(=O)c2nn(C)cc2Cl)sc2c1CCCC2
inactive: activity change, negative = inhibition [1] -24.3% | activity, negative = inhibition [2] -10.7% | Potency [3] > 20.6 µM

Fc1ccccc1-c1nc(NCCCN2CCOCC2)c2ccccc2n1
inactive: activity change, negative = inhibition [1] 0.19% | activity, negative = inhibition [2] -7.69% | Potency [3] > 20.6 µM

CC(C)(C)OC(=O)NCCC(=O)Oc1ccc2ccc(=O)oc2c1
inactive: activity change, negative = inhibition [1] 16.1% | activity, negative = inhibition [2] 12.7% | Potency [3] > 20.6 µM

COC(=O)CN(c1nc(C)c(Br)c(OC)n1)S(=O)(=O)c1ccc(C)cc1
inactive: activity change, negative = inhibition [1] -6.01% | activity, negative = inhibition [2] 7.73% | Potency [3] > 20.6 µM

CCCOc1cc(CN2CCCCC2)cc(C(C)=O)c1
inactive: activity change, negative = inhibition [1] 27.9% | activity, negative = inhibition [2] 7.32% | Potency [3] > 20.6 µM

CCCc1nc(NC2CCCCC2)c(C#N)c2c1COC(C)(C)C2
inactive: activity change, negative = inhibition [1] 16.4% | activity, negative = inhibition [2] 25.5% | Potency [3] > 20.6 µM

CCOc1ccc(C2C=C(c3ccccc3)Nc3ncnn32)cc1 (centres undefined)
inactive: activity change, negative = inhibition [1] -28.8% | activity, negative = inhibition [2] -2.5% | Potency [3] > 20.6 µM

c1ccc2c(c1)CCOC2CNCCCN1CCCCC1 (centres undefined)
inactive: activity change, negative = inhibition [1] -0.837% | activity, negative = inhibition [2] 2.31% | Potency [3] > 20.6 µM

CC(=O)Nc1ccc(-c2cc3ccccc3o2)cc1
inactive: activity change, negative = inhibition [1] -10.3% | activity, negative = inhibition [2] -0.606% | Potency [3] > 20.6 µM

Cc1ccc2c(c1)[C@@H]1CN(C)CC[C@@H]1N2S(=O)(=O)c1ccc(F)cc1
inactive: activity change, negative = inhibition [1] 12.8% | activity, negative = inhibition [2] 5.84% | Potency [3] > 20.6 µM

O=C(NCCN1CCCCC1)/C(=N\O)c1ccccc1
inactive: activity change, negative = inhibition [1] -7.56% | activity, negative = inhibition [2] -1.14% | Potency [3] > 20.6 µM

CN1CCN(CC(=O)Nc2nc(-c3ccccc3)cs2)CC1
inactive: activity change, negative = inhibition [1] 9.16% | activity, negative = inhibition [2] -4.84% | Potency [3] > 20.6 µM

Cc1cccc(OCC(=O)N2CCC(N3CCCCCC3)CC2)c1
inactive: activity change, negative = inhibition [1] 4.73% | activity, negative = inhibition [2] 5.82% | Potency [3] > 20.6 µM

CCc1nnc(NC(=O)CSc2nc(C)c3c(c2C#N)CCCC3)s1
inactive: activity change, negative = inhibition [1] -12.7% | activity, negative = inhibition [2] -23.4% | Potency [3] > 20.6 µM

Cc1ccc(-n2ncc3c(N4CCC(C(N)=O)CC4)ncnc32)c(C)c1
inactive: activity change, negative = inhibition [1] 5.42% | activity, negative = inhibition [2] -2.42% | Potency [3] > 20.6 µM

COc1ccc(CSC2=NCCN2)cc1Cl
inactive: activity change, negative = inhibition [1] 15.6% | activity, negative = inhibition [2] 8.84% | Potency [3] > 20.6 µM

CCCCNC(=O)C(C#N)c1nc2ccccc2nc1N1CCN(c2ccccc2F)CC1 (centres undefined)
inactive: activity change, negative = inhibition [1] -4.46% | activity, negative = inhibition [2] 0.859% | Potency [3] > 20.6 µM

Brc1ccc(-c2cnc3n2CCCC3)cc1
inactive: activity change, negative = inhibition [1] 1.22% | activity, negative = inhibition [2] 16.1% | Potency [3] > 20.6 µM

N#CC1=C2SCC(O)(c3ccccc3)N2C(=O)CC1c1ccccc1 (centres undefined)
inactive: activity change, negative = inhibition [1] -17.2% | activity, negative = inhibition [2] -21.7% | Potency [3] > 20.6 µM

COc1cc(/C=N/O)ccc1OCc1ccc(C(=O)O)cc1
inactive: activity change, negative = inhibition [1] -13.9% | activity, negative = inhibition [2] -11.7% | Potency [3] > 20.6 µM

CCCc1cc(NCCCCO)n2c(nc3ccccc32)c1C#N
inactive: activity change, negative = inhibition [1] -18.6% | activity, negative = inhibition [2] -4.18% | Potency [3] > 20.6 µM

CC(C)Cn1nc(NC(=O)C(C)(C)C)c2cc3ccccc3nc21
inactive: activity change, negative = inhibition [1] -20.3% | activity, negative = inhibition [2] -6.46% | Potency [3] > 20.6 µM

CCCCCNC(=O)C(C#N)c1nc2ccccc2nc1N1CC(C)OC(C)C1 (centres undefined)
inactive: activity change, negative = inhibition [1] -18.2% | activity, negative = inhibition [2] -11.4% | Potency [3] > 20.6 µM

Nc1nnnn1/N=C/c1ccco1
inactive: activity change, negative = inhibition [1] 2.89% | activity, negative = inhibition [2] -1.38% | Potency [3] > 20.6 µM

CC1(C)Cc2c(c(-c3ccco3)[nH]c(=O)c2C#N)CS1
inactive: activity change, negative = inhibition [1] -2.31% | activity, negative = inhibition [2] 11.6% | Potency [3] > 20.6 µM

COCCCNC(=O)c1c(N)n(/N=C/c2ccccn2)c2nc3ccccc3nc12
inactive: activity change, negative = inhibition [1] -25.1% | activity, negative = inhibition [2] -10.3% | Potency [3] > 20.6 µM

CCOC(=O)C1=C(C)NC(SCC(=O)Nc2nc(C)cs2)=C(C#N)C1c1cccs1 (centres undefined)
inactive: activity change, negative = inhibition [1] -22.9% | activity, negative = inhibition [2] -27.7% | Potency [3] > 20.6 µM

CCOC(=O)c1[nH]c2ccc(F)cc2c1N=C(C)N(CC)CC
inactive: activity change, negative = inhibition [1] 4.09% | activity, negative = inhibition [2] 5.12% | Potency [3] > 20.6 µM

O=C(O)CCCCCCC1C(=O)NC(=O)N1CCC(O)C1CCCCC1 (centres undefined)
inactive: activity change, negative = inhibition [1] -4.54% | activity, negative = inhibition [2] 14.6% | Potency [3] > 20.6 µM

Cn1ccnc1C(O)c1ccc(OCc2ccccc2)cc1 (centres undefined)
inactive: activity change, negative = inhibition [1] -6.56% | activity, negative = inhibition [2] 2.08% | Potency [3] > 20.6 µM

Cn1c(Cl)cnc1C1CC(=O)c2cc(Cl)ccc2O1 (centres undefined)
inactive: activity change, negative = inhibition [1] 14.1% | activity, negative = inhibition [2] 0.321% | Potency [3] > 20.6 µM

COCCCn1cnc2c(c1=O)c1nc3ccccc3nc1n2CCc1ccccc1
inactive: activity change, negative = inhibition [1] -15.7% | activity, negative = inhibition [2] -9.66% | Potency [3] > 20.6 µM

CC(C)Cc1nc(N2CCCCC2)c(C#N)c2c1CCC2
inactive: activity change, negative = inhibition [1] 28.8% | activity, negative = inhibition [2] 9.01% | Potency [3] > 20.6 µM

c1ccc(N2CCN(c3nc(NCc4ccco4)c4ccccc4n3)CC2)cc1
inactive: activity change, negative = inhibition [1] -16.8% | activity, negative = inhibition [2] -28% | Potency [3] > 20.6 µM

COc1ccc(C2/C(=C(\O)c3ccc4c(c3)OCCO4)C(=O)C(=O)N2CCCN(C)C)cc1 (centres undefined)
inactive: activity change, negative = inhibition [1] 8.31% | activity, negative = inhibition [2] 2.89% | Potency [3] > 20.6 µM

Cc1c(C)c2cc(Cl)c(O)c(CN3CCCCC3)c2oc1=O
inactive: activity change, negative = inhibition [1] 17.2% | activity, negative = inhibition [2] 2.68% | Potency [3] > 20.6 µM

CC1(C)CC(=O)C(C=NCCN2CCN(CCc3ccccc3)CC2)=C(O)C1
inactive: activity change, negative = inhibition [1] 2.91% | activity, negative = inhibition [2] -3.07% | Potency [3] > 20.6 µM

CSc1nc2[nH]c3c(c2c2nnnn12)CCCC3
inactive: activity change, negative = inhibition [1] -20.6% | activity, negative = inhibition [2] -10.8% | Potency [3] > 20.6 µM

CN(CC(O)COc1ccc(OCC(O)CN(C)C2CCCCC2)cc1)C1CCCCC1 (centres undefined)
inactive: activity change, negative = inhibition [1] 11.3% | activity, negative = inhibition [2] 12.2% | Potency [3] > 20.6 µM

COC(=O)c1ccc(CSc2ncnc3c2sc2nc(N4CCOCC4)c4c(c23)CCCC4)o1
inactive: activity change, negative = inhibition [1] 20.1% | activity, negative = inhibition [2] 25.6% | Potency [3] > 20.6 µM

CCC(=O)Oc1ccc(C(CC)C(CC)c2ccc(OC(=O)CC)cc2)cc1 (centres undefined)
inactive: activity change, negative = inhibition [1] -8.93% | activity, negative = inhibition [2] -3.77% | Potency [3] > 20.6 µM

COc1ccc(Cn2c(N)c(C#N)c3nc4ccccc4nc32)cc1OC
inactive: activity change, negative = inhibition [1] -3.62% | activity, negative = inhibition [2] 11.6% | Potency [3] > 20.6 µM

Cc1ccc(N2C(=O)CC(N(O)C3CC(=O)N(c4ccc(C)cc4)C3=O)C2=O)cc1 (centres undefined)
inactive: activity change, negative = inhibition [1] -20.5% | activity, negative = inhibition [2] -25.3% | Potency [3] > 20.6 µM

C=CCn1c(SCC(=O)OC)nc2sc3c(c2c1=O)CCN(C)C3
inactive: activity change, negative = inhibition [1] -12.5% | activity, negative = inhibition [2] 2.28% | Potency [3] > 20.6 µM

CN1CCN(CCC(=O)N2c3ccccc3Sc3ccc(Cl)cc32)CC1
inactive: activity change, negative = inhibition [1] 12.7% | activity, negative = inhibition [2] 6.36% | Potency [3] > 20.6 µM

O=C(c1cccs1)N1CCC(N2CCN(c3ccccc3)CC2)CC1
inactive: activity change, negative = inhibition [1] 9.88% | activity, negative = inhibition [2] -2.08% | Potency [3] > 20.6 µM

CSC1=Nc2sc3c(c2C2=NCCN12)CC(C)(C)OC3
inactive: activity change, negative = inhibition [1] 26% | activity, negative = inhibition [2] 14.3% | Potency [3] > 20.6 µM

C=CCOC(=O)C(C#N)c1nc2ccccc2nc1N1CCC(C(=O)OCC)CC1 (centres undefined)
inactive: activity change, negative = inhibition [1] -17.2% | activity, negative = inhibition [2] -10.4% | Potency [3] > 20.6 µM
